# Measurements as given in PubChem BioAssay.
# Values joined by “and” are separate entries in the source; they are usually repeats but may differ in a detail not shown here. Identical values can stand only once. Active and inactive are the calls of the source. Unless noted, no rule for the calls is given here.
# Key:
# [1] = compounds altering circadian rhythm period length – cell-based, LOPAC library, luminescence reporter (AID 2774); conditions: circadian reporter cells, at 7 µM, actives lie on both sides;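 also: values are relative to mean of DMSO wells on each plate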
# [2] = test system: Aerobactin synthetase IucA (Klebsiella pneumoniae, hypervirulent); experiment: biochemical IucA inhibition screen of LOPAC library by absorbance (AID 1346212); conditions: IucA enzyme assay, absorbance (OD) readout; stronger effect = lower value;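 tested at 8 µM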;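 also: 100% = no compound wells and 0% = no enzyme wells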
# [3] = compounds altering viability of human ES cells (AID 493140); conditions: human embryonic stem cell survival screen; stronger effect = higher value;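 also: cells exposed to compounds for four days before counting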
# [4] = test system: Hepatitis C virus NS3 helicase; experiment: blockers of NS3h binding to ssDNA – biochemical, fluorescence polarization, LOPAC1280 library, primary screen (AID 687035; in the data active = inhibition above about 37%); conditions: Purified HCV NS3 helicase, Cy5-dT15 ssDNA binding fluorescence polarization; stronger effect = higher value; concentration not given here
# [5] = compounds altering Cy5-DNA-NS3h complex signal – biochemical, LOPAC1280, artefact control for HCV NS3 helicase inhibitor project (AID 687037); conditions: Cy5-DNA-NS3h complex fluorescence interference counterscreen
# [6] = viability loss with induced miR-34 in A549 – imaging, A549 dox-inducible miR-34, nuclei and caspase counts, primary screen (AID 1347080;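 active = compounds whose cell count with miR-34 switched on is under 0.7 times the count with it off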); conditions: A549 miR-34 inducible, Hoechst nuclei count, 48 h
# [7] = galactose survival enhancers in mitochondrial complex I cybrids – cell-based, galactose medium, ATP luminescence, primary screen (AID 1645843;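 active = z-score of at least 1.8 in each of two replicates, scored against plate mean and spread of sample wells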;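 also: positive z means more ATP and so rescue of galactose-driven cybrid death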); conditions: complex I mutant cybrid cells, 72 h, stronger effect = higher value
# [8] = blockers of cellular phospholipid synthesis – cell-based, LOPAC library, screen 4, primary screen (AID 1347384); conditions: animal cells, phospholipid biosynthesis inhibition screen; at 10 µM
# [9] = P. berghei load reduction in hepatocytes – cell-based, HepG2, luciferase luminescence, HepG2 viability, primary screen (AID 624349; in the data active = parasite load remaining mostly below about 12%, no sharp cut-off; inactive = mostly above about 10%;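 also: 100% = mean of DMSO negative control wells on the same plate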); conditions: P. berghei liver stage in HepG2, luciferase luminescence, concentration not given here; parasite load remaining: stronger effect = lower value; viability: measured here: HepG2 viability without parasites
# [10] = MELAS cybrid and Rieske KO viability enhancers – cell-based, MELAS cybrids, Rieske KO mouse fibroblasts, CellTiter-Glo, primary screen (AID 1508586;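 active = mean z-score across replicates of 1.96 or higher in either the MELAS or the Rieske mutant cell line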;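 also: z relative to plate mean and SD of compound and empty wells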); conditions: low glucose
# [11] = measured here: relative caspase fold change +Dox/-Dox
# [12] = measured here: total cells with miR-34 induction, stronger effect = lower value
# [13] = measured here: total cells without miR-34 induction
smiles,measurement,setting,value
CCCN(CCC)[C@@H]1CCc2c(F)ccc(O)c2C1,period change,[1],-0.015 h (inactive)
same,remaining activity,[2],110% (inactive)
N#CC(C#N)=Cc1cc(O)c(O)c(O)c1,period change,[1],-0.035 h (inactive)
same,survival,[3],61.5 (inactive)
same,remaining activity,[2],109% (inactive)
O=P(O)(O)C(Cl)(Cl)P(=O)(O)O,period change,[1],-0.115 h (inactive)
same,inhibition,[4],-2% (inactive)
same,fluorescence ratio (interference),[5],1 (inactive)
same,remaining activity,[2],94.8% (inactive)
same,fold change,[6]; stronger effect = lower value,0.966 (inactive) and 0.892 (inactive)
same,fold change,[6]; [11],1.44 and 0.98
same,cell count,[6]; [12],9450 and 9630
same,cell count,[6]; [13],9790 and 10800
same,z-score,[7],1.8 (inactive) and 0.645 (inactive)
Nc1ncnc2c1ncn2[C@@H]1O[C@H](COP(=O)(O)CP(=O)(O)OP(=O)(O)O)[C@H](O)C1O (stereo partly drawn),period change,[1],0.01 h (inactive)
same,inhibition,[4],-1% (inactive)
same,fluorescence ratio (interference),[5],1 (inactive)
same,remaining activity,[2],111% (inactive)
same,fold change,[6]; stronger effect = lower value,1.06 (inactive)
same,fold change,[6]; [11],0.784
same,cell count,[6]; [12],11200
same,cell count,[6]; [13],10600
same,z-score,[7],2.36 (active)
C[N+]1(C)C2CC(OC(=O)[C@H](CO)c3ccccc3)CC1C1OC12 (stereo partly drawn),period change,[1],-0.095 hour (inactive) and 0.155 hour (inactive)
same,inhibition,[4],-1% (inactive) and 0% (inactive)
same,fluorescence ratio (interference),[5],1 (inactive)
same,remaining activity,[2],96.4% (inactive)
same,fold change,[6]; stronger effect = lower value,0.984 (inactive) and 1.04 (inactive)
same,fold change,[6]; [11],0.938 and 1.11
same,cell count,[6]; [12],10100 and 9050
same,cell count,[6]; [13],10300 and 8720
same,z-score,[7],0.475 (inactive) and 0.45 (inactive)
CCCCCCC(C)(C)c1ccc([C@@H]2C[C@H](O)CC[C@H]2CCCO)c(O)c1,period change,[1],0.01 h (inactive)
same,inhibition,[4],-4% (inactive)
same,fluorescence ratio (interference),[5],1 (inactive)
same,remaining activity,[2],106% (inactive)
same,fold change,[6]; stronger effect = lower value,0.915 (inactive)
same,fold change,[6]; [11],0.979
same,cell count,[6]; [12],5170
same,cell count,[6]; [13],5640
CC(=O)[C@H]1CC[C@H]2[C@@H]3CC[C@H]4C[C@](C)(O)CC[C@]4(C)[C@H]3CC[C@]12C,inhibition,[4],-2% (inactive)
same,fluorescence ratio (interference),[5],1 (inactive)
same,remaining activity,[2],116% (inactive)
same,fold change,[6]; stronger effect = lower value,0.971 (inactive)
same,fold change,[6]; [11],1.33
same,cell count,[6]; [12],10300
same,cell count,[6]; [13],10600
same,outcome,[8],inactive
same,z-score,[7],-0.05 (inactive)
CCN(CC)c1ncnc2c1ncn2[C@@H]1O[C@H](COP(=O)(O)OP(=O)(O)C(Br)(Br)P(=O)(O)O)[C@@H](O)[C@H]1O,period change,[1],0.205 h (inactive)
same,inhibition,[4],-1% (inactive)
same,fluorescence ratio (interference),[5],1 (inactive)
same,remaining activity,[2],110% (inactive)
same,fold change,[6]; stronger effect = lower value,1.01 (inactive)
same,fold change,[6]; [11],2.23
same,cell count,[6]; [12],10400
same,cell count,[6]; [13],10200
same,z-score,[7],0.37 (inactive)
O=C(O)C1C2CCC(O2)C1C(=O)O (stereo not drawn),period change,[1],0.03 h (inactive)
same,survival,[3],66 (inactive)
same,remaining activity,[2],81.7% (inactive)
COC(=O)c1cc2c(cn1)[nH]c1ccccc12,period change,[1],0.035 h (inactive)
same,remaining activity,[2],104% (inactive)
Oc1ccc2c3c1O[C@H]1c4[nH]c5ccccc5c4C[C@@]4(O)[C@@H](C2)N(CC2CC2)CC[C@]314,parasite load remaining,[9],47.8% (inactive)
same,viability,[9],98.5%
same,remaining activity,[2],108% (inactive)
same,fold change,[6]; stronger effect = lower value,0.934 (inactive)
same,fold change,[6]; [11],1.1
same,cell count,[6]; [12],8700
same,cell count,[6]; [13],9320
same,z-score,"[10]; MELAS cybrid survival, CellTiter-Glo 48 h, stronger effect = higher value",0.24 (inactive)
same,z-score,"[10]; Rieske KO mouse fibroblast survival, CellTiter-Glo 72 h",0.662
same,z-score,[7],-0.405 (inactive)
COc1cc(C=C(C#N)C#N)cc(O)c1O,period change,[1],-0.12 h (inactive)
same,remaining activity,[2],117% (inactive)
C=CCN1CC[C@]23c4c5ccc(O)c4O[C@@H]2/C(=N/N=C2\CC[C@@]4(O)C6Cc7ccc(O)c8c7[C@@]4(CCN6CC=C)[C@@H]2O8)CC[C@@]3(O)C1C5,period change,[1],0.015 h (inactive)
same,remaining activity,[2],108% (inactive)
CC(C)(O)[C@@H]1C2OC(=O)C1[C@]1(O)C[C@H]3O[C@]34C(=O)O[C@H]2[C@]14C (stereo partly drawn) (tested in a mixture with another compound),remaining activity,[2],128% (inactive)
same,outcome,[8],inactive
CCCN(CCC)C(=O)Cc1c(-c2ccc(Cl)cc2)nc2c(Cl)cc(Cl)cn12,period change,[1],-0.05 h (inactive)
same,remaining activity,[2],120% (inactive)
CNC(=O)OCC[N+](C)(C)C,period change,[1],-0.01 h (inactive)
same,remaining activity,[2],109% (inactive)
O=C(OC1CCN(CCCl)CC1)C(c1ccccc1)c1ccccc1,period change,[1],-0.15 h (inactive)
same,remaining activity,[2],106% (inactive)
c1ccc(C2(c3ccccc3)CC2C2=NCCN2)cc1 (stereo not drawn),inhibition,[4],-3% (inactive)
same,fluorescence ratio (interference),[5],0.9 (inactive)
same,remaining activity,[2],115% (inactive)
same,fold change,"[6]; stronger effect = lower value, cell number ratio, induced over uninduced",1.07 (inactive)
same,fold change,[6]; [11],1.35
same,cell count,[6]; [12],11300
same,cell count,[6]; [13],10600
same,outcome,[8],inactive
same,z-score,[7],0.18 (inactive)
CCc1c(C(=O)OC)ncc2[nH]c3cc(OC)c(OC)cc3c12,period change,[1],0.185 h (inactive)
same,remaining activity,[2],93% (inactive)
NCC#Cc1ccccc1,period change,[1],0.045 h (inactive)
same,remaining activity,[2],96.6% (inactive)
O=[N+]([O-])/C=C/c1ccc2c(c1)OCO2,parasite load remaining,[9],42.5% (inactive)
same,viability,[9],65.7%
same,inhibition,[4],-1% (inactive)
same,fluorescence ratio (interference),[5],1 (inactive)
same,remaining activity,[2],107% (inactive)
same,fold change,[6]; stronger effect = lower value,1.45 (inactive)
same,fold change,[6]; [11],0.546
same,cell count,[6]; [12],2000
same,cell count,[6]; [13],1380
same,outcome,[8],inactive
same,z-score,[7],-0.995 (inactive)
C[Se]C[C@H](N)C(=O)O,period change,[1],-0.13 h (inactive)
same,inhibition,[4],-5% (inactive)
same,fluorescence ratio (interference),[5],1 (inactive)
same,remaining activity,[2],106% (inactive)
N[C@H](CCCCCP(=O)(O)O)C(=O)O,period change,[1],-0.025 h (inactive)
same,remaining activity,[2],114% (inactive)
Clc1ccc(C(c2ccc(Cl)cc2)n2cc[n+](CC(OCc3ccc(Cl)cc3Cl)c3ccc(Cl)cc3Cl)c2)cc1 (stereo not drawn),period change,[1],-0.26 h (inactive)
same,inhibition,[4],-3% (inactive)
same,fluorescence ratio (interference),[5],0.9 (inactive)
same,remaining activity,[2],106% (inactive)
same,fold change,[6]; stronger effect = lower value,0.883 (inactive)
same,fold change,[6]; [11],1.87
same,cell count,[6]; [12],1420
same,cell count,[6]; [13],1610
same,z-score,[7],-1.52 (inactive)
CCN(CC)C(=O)N[C@@H]1C[C@@H]2c3cccc4[nH]cc(c34)C[C@H]2N(C)C1,period change,[1],0.085 h (inactive)
same,remaining activity,[2],102% (inactive)
C[C@H]1OC[C@@H](C[N+](C)(C)C)O1,period change,[1],-0.07 h (inactive)
same,remaining activity,[2],81.5% (inactive)
CCCN1CCC[C@@H](c2cccc(C#N)c2)C1,period change,[1],-0.025 h (inactive)
same,remaining activity,[2],122% (inactive)
CN(N=O)c1cc(O)ccc1O,period change,[1],0.05 h (inactive)
same,inhibition,[4],-1% (inactive)
same,fluorescence ratio (interference),[5],1 (inactive)
same,remaining activity,[2],103% (inactive)
same,fold change,[6]; stronger effect = lower value,1.03 (inactive)
same,fold change,[6]; [11],1.21
same,cell count,[6]; [12],9960
same,cell count,[6]; [13],9640
same,z-score,[7],-1.04 (inactive)
N[C@@H](CCl)C(=O)O,period change,[1],0.125 h (inactive)
same,inhibition,[4],-3% (inactive)
same,fluorescence ratio (interference),[5],1 (inactive)
same,remaining activity,[2],104% (inactive)
